Measured values reported in PubChem BioAssay.
Calls of active or inactive are those of the source. Unless noted, no rule for the calls is given here.

What was measured:
[1] = tested on: XIP peptide (Xip251-270) binding; test: XIP fragment 251-270 binding compounds – biochemical, small-molecule microarray, fluorescence 635/667 nm, 0.1 µg/mL protein, primary screen (AID 1182); settings: fluorescent protein binding, 635 nm, higher = more signal, called active from +8 up or from −8 down
XIP peptide (Xip251-270) = test: compounds binding XIP fragment 251-270 – biochemical, small-molecule microarray, fluorescence 635/667 nm, 0.5 µg/mL protein, primary screen (AID 1183); settings: fluorescence 635 nm, higher = more signal
[2] = blood-stage malaria parasite viability loss – strain 3D7, DAPI fluorescence, 100 nL, primary screen (AID 1184);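 also: parasites grown inside human red blood cells in medium with human serum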; settings: P. falciparum 3D7 growth, 3 d, higher = more signal
[3] = molecular target: Homeobox protein Hox-A13 (Mus musculus) (UniProt Q62424); test: disruptors of Hoxa13 oligonucleotide interaction – biochemical, fluorescence polarization, labeled oligonucleotide, primary screen (AID 1185); settings: Hoxa13:DNA binding, 15 min, higher = more signal, called active from +8 up or from −8 down
Chain of Homeobox protein Hox-A13 (Mus musculus) (Q62424 whole entry, looked up): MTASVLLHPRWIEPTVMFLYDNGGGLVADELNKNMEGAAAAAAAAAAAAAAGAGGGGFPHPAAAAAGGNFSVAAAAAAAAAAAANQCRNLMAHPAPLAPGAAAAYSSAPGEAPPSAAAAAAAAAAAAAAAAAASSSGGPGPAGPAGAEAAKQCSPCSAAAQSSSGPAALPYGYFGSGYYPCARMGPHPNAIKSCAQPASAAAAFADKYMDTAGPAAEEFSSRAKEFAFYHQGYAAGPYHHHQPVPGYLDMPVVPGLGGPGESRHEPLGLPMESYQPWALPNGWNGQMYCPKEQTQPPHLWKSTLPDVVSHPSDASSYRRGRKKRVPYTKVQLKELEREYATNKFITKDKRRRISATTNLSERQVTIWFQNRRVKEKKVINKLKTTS

[4] = blockers of DNA damage checkpoint Chk1 activation – imaging, HeLa, hydroxyurea, phospho-Chk1 antibody, percent positive cells, primary screen (AID 1186); settings: hydroxyurea-induced phospho-Chk1 immunofluorescence imaging, higher = more signal
[5] = blockers of DNA damage checkpoint Chk1 activation – imaging, HeLa, hydroxyurea, phospho-Chk1 nuclear intensity, primary screen (AID 1187); settings: hydroxyurea-induced phospho-Chk1 immunofluorescence imaging, higher = more signal

SMILES | composite z-score [1] | composite z-score (XIP peptide (Xip251-270)) | z-score [2] | z-score [3] | z-score [4] | z-score [5]
CCOC(=O)C[C@H]1[C@H](OC(=O)c2ccccc2-c2ccccc2)[C@@H](NC(=O)c2ccc3ccccc3c2)c2cc(OCCCO)ccc2N1C(=O)Cc1ccc(OC)cc1 | 0.882 (inactive) | -0.47 | 0.0063 | -2.79 (inactive) | -0.242 (inactive) | -0.189 (inactive)
Cc1ccc(S[C@]2(C(=O)NC3CC3)CC(=O)N(C(C)C)[C@@H]2c2ccc(CO)cc2I)cc1 | 0.717 (inactive) | 0.682 | -1.63 | -4.06 (inactive) | -0.248 (inactive) | -0.439 (inactive)
O=C1O[C@@H](c2ccccc2)[C@@H](c2ccccc2)N2[C@@H](c3ccccc3OCCO)[C@]3(C(=O)Nc4ccc(C#CCCO)cc43)[C@@H](C(=O)NC[C@H](O)c3ccccc3)[C@H]12 | 0.798 (inactive) | 0.816 | -1.81 | -3.98 (inactive) | 0.0469 (inactive) | 0.144 (inactive)
C=CCNC(=O)[C@H]1[C@@H]2C(=O)O[C@@H](c3ccccc3)[C@@H](c3ccccc3)N2[C@@H](c2ccccc2OCCO)[C@]12C(=O)N(C(=O)OCCOC)c1ccc(C#Cc3ccc(OC)cc3)cc12 | 0.559 (inactive) | 0.807 | -2.16 | -0.0717 (inactive) | 0.0629 (inactive) | 0.539 (inactive)
O=C1C[C@@](C(=O)NCc2ccccc2)(c2ccc([N+](=O)[O-])cc2)[C@@H](c2ccc(CO)cc2)N1C1CCCCC1 | 0.58 (inactive) | 0.607 | 0.469 | -2.95 (inactive) | -0.53 (inactive) | -0.0661 (inactive)
O=C1OCCC=C[C@H]2OC34C=CCN(c5ccc6ccccc6c5)C(=O)[C@H]3N(CCO)C(=O)[C@@H]4C12 (some centres undefined) | 0.263 (inactive) | 0.569 | -0.022 | -5.62 (inactive) | 0.8 (inactive) | 0.163 (inactive)
CC(C)(C)N1CC=CC23O[C@@H]4C=CCCOC(=O)C4[C@H]2C(=O)N(CCCCCCO)[C@@H]3C1=O (some centres undefined) | 1.14 (inactive) | 0.202 | -0.143 | -3.77 (inactive) | -0.327 (inactive) | 0.222 (inactive)
CCCCC(O)C1C=CC2C(=O)N(c3ccccc3)C(=O)C2N1Nc1ccccc1 (centres undefined) | 0.145 (inactive) | 0.137 | -0.0871 | -4.11 (inactive) | 0.385 (inactive) | 0.283 (inactive)
CC(C)C[C@@H]1NC(=O)[C@@]23C(=O)N[C@@H](Cc4ccccc4)C2[C@H](C)[C@@]2(C)O[C@H]2C3/C=C/C/C=C\CNC(=O)CNC1=O (some centres undefined) | 0.533 (inactive) | 0.58 | -0.59 | -5.87 (inactive) | 0.312 (inactive) | -0.0422 (inactive)
O=C1[C@H]2C=C(I)[C@H](C[C@@H]2OCCCCCCO)[C@@]12CO2 | -0.0604 (inactive) | 0.77 | 1.09 | -3.09 (inactive) | -0.116 (inactive) | -0.124 (inactive)
O=C1C2C=CC(C(O)C3CCCCC3)N(n3cnnc3)C2C(=O)N1Cc1ccccc1 (centres undefined) | 0.534 (inactive) | -0.0061 | -0.902 | -1.8 (inactive) | 0.359 (inactive) | -0.394 (inactive)
CCCCCC1=C2CNC(Cc3ccccc3)(C(=O)OC)C=C2C(C)C1=O (centres undefined) | -0.186 (inactive) | 0.247 | -0.662 | -8.44 (active) | 1.14 (inactive) | 0.846 (inactive)
COCCCNC(=O)[C@@]1(Sc2ccc(C)cc2)CC(=O)N(Cc2ccccc2C(F)(F)F)[C@@H]1c1ccc(CO)cc1I | 0.814 (inactive) | -0.251 | -0.284 | -2.03 (inactive) | 0.26 (inactive) | 0.204 (inactive)
C=CCOC(=O)[C@@H]1[C@H]2C(=O)O[C@H](c3ccccc3)[C@H](c3ccccc3)N2[C@H](c2ccc(OCCOC(=O)[C@H]3C[C@H]4C(=O)NCC(=O)N4[C@H]3c3cccc(OCCO)c3)cc2)[C@@]12C(=O)Nc1ccc(I)cc12 | 0.604 (inactive) | 0.794 | -1.9 | 0.337 (inactive) | -0.856 (inactive) | -1.2 (inactive)
[N-]=[N+]=Nc1ccccc1C[C@@]1(C(=O)NCc2ccccc2)N=C(c2ccc(OCCCO)cc2)O[C@@H]1c1ccccc1N=[N+]=[N-] | 1.46 (inactive) | 0.729 | -2.76 | -0.454 (inactive) | -0.747 (inactive) | -1.1 (inactive)
C=CCOC(=O)[C@H]1[C@@H]2C(=O)O[C@@H](c3ccccc3)[C@@H](c3ccccc3)N2[C@@H](c2ccc(OCCOC(=O)[C@@H]3C[C@@H]4C(=O)N[C@@H](CCCC[N+](C)(C)C)C(=O)N4[C@@H]3c3ccc(O)cc3)cc2)[C@]12C(=O)Nc1ccc(I)cc12 | 0.557 (inactive) | 0.765 | 0.0373 | 6.46 (inactive) | -0.337 (inactive) | -0.0674 (inactive)
C=C1C(=O)C=C2CN(C(=O)c3ccccc3)[C@@](Cc3ccc(OC)cc3)(C(=O)OC)[C@@H]12 | 0.187 (inactive) | 0.691 | -1.17 | -3.61 (inactive) | 0.395 (inactive) | 0.354 (inactive)

SMILES | composite z-score [1] | composite z-score (XIP peptide (Xip251-270)) | z-score [2] | z-score [3] | z-score [4] | z-score [5]
N#Cc1ccc(-c2cccc(=O)o2)cc1 | 0.37 (inactive) | -0.0086 | 0.944 | 0.108 (inactive) | 0.419 (inactive) | 0.674 (inactive)
C[N+](C)(C)CCCCNC(=O)[C@H]1C[C@H]2C(=O)N[C@@H](Cc3ccccc3)C(=O)N2[C@H]1c1cccc(OCCO)c1 | 0.875 (inactive) | 0.696 | -0.352 | -3.44 (inactive) | 0.88 (inactive) | 0.461 (inactive)
Cc1ccc(S[C@]2(C(=O)NC(C)C)CC(=O)N(C3CCCCC3)[C@@H]2c2ccc(CO)cc2I)cc1 | 0.814 (inactive) | 0.864 | -1.31 | -4.43 (inactive) | 0.243 (inactive) | 0.202 (inactive)
O=C1NC(=O)C2C1C=CC(C(O)c1ccc(B(O)O)cc1)N2Nc1ccc(Cl)cc1Cl (centres undefined) | 0.185 (inactive) | -0.0187 | -0.195 | -4.45 (inactive) | 0.549 (inactive) | 0.367 (inactive)
O=C(NCCN1CCOCC1)[C@@H]1c2ccccc2C(=O)N(Cc2ccccc2C(F)(F)F)[C@H]1c1ccc(CO)cc1 | 0.3 (inactive) | 0.777 | -1.16 | -3.55 (inactive) | 0.126 (inactive) | 0.371 (inactive)
COC(=O)C(CC#Cc1ccc2c(c1)[C@]1(C(=O)N2)[C@H](C(=O)N2CCc3cc(OC)c(OC)cc3C2)[C@H]2C(=O)O[C@H](c3ccccc3)[C@H](c3ccccc3)N2[C@@H]1c1ccccc1OCCO)C(=O)OC | 0.254 (inactive) | 0.796 | -2.23 | 2.81 (inactive) | -0.0915 (inactive) | 0.0536 (inactive)
C=CCC(OC(C)=O)[C@@H]1[C@@H](N(Cc2ccc(-c3cccc(C(F)(F)F)c3)o2)C(=O)Cc2ccc(F)cc2)c2cc(OCCCO)ccc2N1C(=O)Cc1ccc2ccccc2c1 (some centres undefined) | -0.068 (inactive) | -0.293 | -0.328 | -0.668 (inactive) | 0.19 (inactive) | 0.0472 (inactive)
CC1CC/C=C\[C@H]2OC34C=CCN(Cn5nnc6ccccc65)C(=O)[C@H]3N(CCCCCCO)C(=O)[C@@H]4C2C(=O)O1 (some centres undefined) | 0.0152 (inactive) | 0.217 | 0.21 | -3.02 (inactive) | -0.481 (inactive) | -0.521 (inactive)
COCCOC(=O)N1C(=O)[C@@]2(c3ccccc31)[C@H](c1ccc(O)cc1)N1[C@H](c3ccccc3)[C@H](c3ccccc3)OC(=O)[C@H]1[C@@H]2C(=O)N1CCCCCCC1 | 4.66 (inactive) | 0.91 | -1.01 | 0.899 (inactive) | -0.0437 (inactive) | 0.157 (inactive)
C=C(COC)C(=O)CC[C@@H](OC(C)=O)c1ccccc1OCCO | 0.0063 (inactive) | 0.522 | -2.06 | -5.01 (inactive) | 0.374 (inactive) | 0.77 (inactive)
C=C(COC)C(=O)CC[C@@H](OC(=O)c1ccccc1-c1ccccc1C(=O)O)c1ccc(OCCO)cc1 | 0.264 (inactive) | 0.666 | -0.61 | -5.88 (inactive) | -0.0419 (inactive) | 0.0533 (inactive)
COC(=O)C(CC#Cc1ccc2c(c1)[C@]1(C(=O)N2)[C@H](c2ccccc2OCCO)N2[C@H](c3ccccc3)[C@H](c3ccccc3)OC(=O)[C@H]2[C@@H]1C(=O)N1CCc2cc(OC)c(OC)cc2C1)C(=O)OC | -0.19 (inactive) | 0.621 | -2.19 | 3.17 (inactive) | -0.0586 (inactive) | -0.139 (inactive)
O=C1c2ccccc2[C@@]2(Cc3ccccc3N(Cc3ccccc3)C2=O)[C@H](c2ccc(CO)cc2)N1Cc1ccccc1Cl | 0.0408 (inactive) | 0.311 | 0.689 | -0.299 (inactive) | -0.0672 (inactive) | 0 (inactive)
COCCn1c(C(=O)N(C)C)cc2c1C[C@H]1CN(C(=O)c3ccccc3)[C@@](Cc3ccc(OC)cc3)(C(=O)OC)[C@@H]21 | 0.116 (inactive) | 0.435 | -1.45 | -3.91 (inactive) | 0.688 (inactive) | 0.542 (inactive)
C[N+](C)(C)CCCC[C@@H]1NC(=O)[C@H]2C[C@@H](C(=O)NCCCCCNC(=O)CS)[C@@H](c3cccc(OCCO)c3)N2C1=O | 0.649 (inactive) | -0.203 | -0.222 | -2.8 (inactive) | 0.0911 (inactive) | 0.164 (inactive)
C=C(CCCC)/C(=C/C[C@H](OC(=O)c1ccncc1)c1ccccc1OCCO)c1cc(C(=O)OC)ccc1OC | 0.578 (inactive) | 0.0792 | -3.07 | -4.22 (inactive) | -1.15 (inactive) | -0.733 (inactive)
CCCCC(O)C1C=CC2C(=O)N(c3ccccc3)C(=O)C2N1Nc1ccc(C#N)cc1 (centres undefined) | 1 (inactive) | 0.109 | 0.832 | -3.62 (inactive) | 0.194 (inactive) | 0.404 (inactive)
